ChEMBL document CHEMBL3988442, “University of Dundee, Small-Polar-MMV Screening Library” (2021)
Hit rate of the full screen: of about 48,000 compounds, about 13,000 (27%) showed an effect of 50% or more. Some of the results follow.

test system: Wolbachia pipientis; experiment: Anti-Wolbachia Cell-Based Screen; format: functional; parameters: scale not given: in the data most compounds retested in dose-response had high values; settings: 5 µM

First: COC(=O)Cn1nc(-c2ccccc2F)ccc1=O
Second: CC(=O)Cn1nc(-c2ccccc2F)ccc1=O
The “Percent Effect” value of the first is higher: 121.8% for the first, 119.2% for the second.

First: O=C(NC1CCN(c2ccc(-c3ccccc3F)nn2)C1)C1CCC1 (stereo not given)
Second: NC(=O)Cn1nc(-c2ccccc2F)ccc1=O
The “Percent Effect” value of the first is lower: -17.95% for the first, 144.8% for the second.

First: CC(C)(C)C(=O)Cn1nc(-c2ccccc2F)ccc1=O
Second: O=C(O)Cn1nc(-c2ccccc2F)ccc1=O
The “Percent Effect” value of the first is lower: -0.9957% for the first, 139.2% for the second.

Compared with `COc1ccc(F)cc1Cn1nc(C(N)=O)ccc1=O`, `COc1ccc(C(=O)Nc2ccccc2-c2ccc(=O)n(C)n2)nn1` is lower in “Percent Effect” value: 1.725% for the first, -4.369% for the second.

First: Cn1nc(-c2ccccc2NC(=O)c2cncc(Br)c2)ccc1=O
Second: CS(=O)(=O)c1ccc(NC(=O)CSc2ccc3c(c2)CCC3)cn1
The “Percent Effect” value of the first is lower: -4.851% for the first, 7.446% for the second.

First: CC(C)Oc1cccc(C(=O)C2CCCN(C(=O)c3ncn[nH]3)C2)c1 (stereo not given)
Second: CC1(C)CN(S(=O)(=O)N2CCCC2)CC1c1ccccc1 (stereo not given)
The “Percent Effect” value of the first is higher: -4.294% for the first, -16.61% for the second.

First: CC(c1nc(C2CC2)no1)N(C)Cc1cccc(F)c1 (stereo not given)
Second: Cc1cccc(CN2C[C@@H]3COC[C@]3(COc3ccc(C#N)cn3)C2)n1
The “Percent Effect” value of the first is higher: 12.3% for the first, -1.985% for the second.

First: CCN(CC)C(CNS(=O)(=O)c1ccc(C(=O)NC)cc1)c1ccco1 (stereo not given)
Second: O=S(=O)(c1ccccc1)N1C[C@@H]2COC[C@]2(COCC2CC2)C1
The “Percent Effect” value of the first is lower: 0.6188% for the first, 4.427% for the second.

Going from `O=S(=O)(C1CC1)N1CCC2(CC1)COC(COc1cccnc1)C2` (stereo not given) to `O=C1CCC[C@]2(CN(S(=O)(=O)C3CCCCC3)C[C@H]2c2cccnc2)N1`, the “Percent Effect” value rises from -3.155% to 155.7%.

First: O=C1CCC[C@]2(CN(S(=O)(=O)N3CCOCC3)C[C@H]2c2cccnc2)N1
Second: O=C1CCC[C@]2(CN(S(=O)(=O)N3CCCCC3)C[C@H]2c2cccnc2)N1
The “Percent Effect” value of the first is lower: 174.7% for the first, 175% for the second.

Going from `CC1(C)CN(S(=O)(=O)N2CCOCC2)CC1c1ccccc1` (stereo not given) to `N[C@H]1CN(S(=O)(=O)N2CCCCCC2)C[C@@H]1c1ccccc1`, the “Percent Effect” value rises from -33.51% to 3.796%.

Compared with `O=C(N1CC(c2cccnc2)C1)C1(c2ccc(F)cc2)CCOCC1`, `CC(C)N1CCC2(CC1)CC(c1cccnc1)C(=O)N2` (stereo not given) is lower in “Percent Effect” value: 1.587% for the first, -11.82% for the second.

First: CCc1[nH]ncc1C(=O)N1CCN(c2nc(C)cc(OC)n2)CC1
Second: N#Cc1ccc(OC[C@]23COC[C@H]2CN(c2ncccn2)C3)nc1
The “Percent Effect” value of the first is lower: -4.996% for the first, 98.67% for the second.

Going from `O=C(OCCNc1ncccn1)c1ccc(Cl)s1` to `c1ccc(COC[C@@H]2CC[C@H]3[C@H](CCN3c3ncccn3)O2)nc1`, the “Percent Effect” value falls from -0.7929% to -9.448%.

Compared with `c1ccc(COC[C@]23COC[C@H]2CN(c2ncccn2)C3)nc1`, `Cn1cc(CN2C[C@@H]3COC[C@]3(COc3ccc(C#N)cn3)C2)cn1` is lower in “Percent Effect” value: 107.1% for the first, -1.317% for the second.
